According to PubChem BioAssay (NCATS):
Records with an inconclusive call do not appear. Activity calls are given as the source filed them. Calls follow the shape of the dose curve; as a rule, active = well fitted inhibition curve with a large enough effect; inconclusive = small, poorly fitted or top-dose-only effect; inactive = flat fitted curve, though single readings scatter.

Tests used:
Experiment in all cases: qHTS profiling for inhibitors of Plasmodium falciparum proliferation (AID 504749); also: nearly all actives have a fitted effect of over 60% in size
Settings in all cases: P. falciparum in erythrocytes, SYBR Green DNA, 72 h; series mostly up to 12.8 µM
[1] = system: AA1029
Outline: (§1)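 Quantitative HTS: compounds pinned into medium, infected erythrocytes added (0.3% parasitemia, 2.5% hematocrit), 72 h culture at 37 C under 5% CO2. Saponin/Triton lysis with SYBR Green I, overnight RT, then fluorescence read.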

[2] = system: AS120
Outline: as §1

[3] = system: CP185
Outline: as §1

[4] = system: CP194
Outline: as §1

[5] = system: CP201
Outline: as §1

[6] = system: CP203
Outline: as §1

[7] = system: CP211
Outline: as §1

[8] = system: CP215
Outline: as §1

[9] = system: CP252
Outline: as §1

[10] = system: CP266
Outline: as §1

[11] = system: CP269
Outline: as §1

[12] = system: CP286
Outline: as §1

[13] = system: CP297
Outline: as §1

[14] = system: CP315
Outline: as §1

[15] = system: CP329
Outline: as §1

[16] = system: DIV17
Outline: as §1

[17] = system: DIV30
Outline: as §1

[18] = system: ECU
Outline: as §1

[19] = system: TAB113
Outline: as §1

[20] = system: TAB165
Outline: as §1

Measured: Potency

COc1ccc([C@@H]2CC(=O)c3c(O)cc(O[C@H]4O[C@@H](CO[C@H]5O[C@@H](C)[C@@H](O)[C@@H](O)[C@@H]5O)[C@@H](O)[C@@H](O)[C@@H]4O)cc3O2)cc1O
inactive: [1] | [2] | [3] | [4] | [5] | [6] | [7] | [8] | [9] | [10] | [11] | [12] | [13] | [14] | [15] | [16] | [17] | [18] | [19] | [20]

O=C(NC[C@@H](O)CO)c1c(I)c(C(=O)NC[C@@H](O)CO)c(I)c(N(CCO)C(=O)CO)c1I
inactive: [1] | [2] | [3] | [4] | [5] | [6] | [7] | [8] | [9] | [11] | [12] | [13] | [14] | [15] | [16] | [17] | [18] | [19] | [20]

CN1C(=O)C[C@H](c2ccccc2)C1=O
inactive: [1] | [4] | [5] | [6] | [7] | [8] | [9] | [10] | [11] | [12] | [13] | [14] | [15] | [16] | [17] | [18] | [20]

CC(C)(C)NC[C@H](O)COc1cccc2c1CCC(=O)N2
inactive: [1] | [2] | [3] | [4] | [5] | [6] | [7] | [8] | [9] | [10] | [11] | [12] | [13] | [14] | [15] | [16] | [17] | [18] | [19] | [20]

O=C(Nc1ccccc1)OC[C@H](CN1CCCCC1)OC(=O)Nc1ccccc1
inactive: [1] | [2] | [3] | [4] | [5] | [6] | [7] | [8] | [9] | [10] | [11] | [12] | [13] | [14] | [15] | [16] | [17] | [18] | [19] | [20]

C[C@H](Oc1ccccc1)C(=O)N[C@@H]1C(=O)N2[C@@H]1SC(C)(C)[C@@H]2C(=O)O
inactive: [1] | [2] | [3] | [4] | [5] | [6] | [7] | [8] | [9] | [10] | [11] | [12] | [13] | [14] | [15] | [16] | [17] | [18] | [19] | [20]

CS(=O)(=O)c1ccc([C@H](O)[C@H](CO)NC(=O)C(Cl)Cl)cc1
inactive: [2] | [10] | [16] | [17] | [19]

CO[C@H]1[C@@H](OC(N)=O)[C@H](O)[C@@H](Oc2ccc3c(O)c(NC(=O)c4ccc(O)c(CC=C(C)C)c4)c(=O)oc3c2C)OC1(C)C
inactive: [1] | [2] | [3] | [4] | [5] | [6] | [7] | [8] | [9] | [11] | [12] | [14] | [15] | [16] | [17] | [18] | [19] | [20]

CC[C@H](CO)NCCN[C@@H](CC)CO
inactive: [1] | [2] | [3] | [4] | [5] | [6] | [7] | [8] | [9] | [10] | [11] | [12] | [13] | [14] | [15] | [16] | [17] | [19] | [20]

CC(=O)[C@@]1(O)CC[C@H]2[C@H]3C[C@@H](C)C4=CC(=O)C=C[C@]4(C)[C@@]3(F)[C@@H](O)C[C@]21C
inactive: [1] | [2] | [3] | [4] | [5] | [6] | [7] | [8] | [9] | [11] | [12] | [13] | [14] | [15] | [16] | [17] | [18] | [19] | [20]

COc1cc2nc(N3CCN(C(=O)[C@@H]4CCCO4)CC3)nc(N)c2cc1OC
inactive: [1] | [2] | [3] | [4] | [5] | [6] | [7] | [8] | [9] | [11] | [12] | [13] | [14] | [15] | [16] | [17] | [18] | [19] | [20]

CC(=O)C[C@H](c1ccc([N+](=O)[O-])cc1)c1c(O)c2ccccc2oc1=O
inactive: [1] | [2] | [3] | [4] | [5] | [6] | [7] | [8] | [9] | [10] | [11] | [12] | [14] | [15] | [16] | [17] | [18] | [19] | [20]
